# Laboratory results as given in publication PMC4336329 (PLoS ONE, 2015).
# The campaign covered roughly 310,000 compounds. About 14,000 (4.5%) showed an effect of 50% or more. The effect is printed as a negative number. Shown is part of a subset that was picked to be rich in strong results.
# Biological target: human ether-à-go-go-related gene (hERG) potassium channel (human, UniProt Q12809)
# Test: primary screen, population patch clamp on CHO cells stably expressing hERG; higher = less effect of the substance
# 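Also: peak tail current of the secondary pulse compared with the same well before compound.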
# Sequence of human ether-à-go-go-related gene (hERG) potassium channel (Q12809 whole entry, looked up): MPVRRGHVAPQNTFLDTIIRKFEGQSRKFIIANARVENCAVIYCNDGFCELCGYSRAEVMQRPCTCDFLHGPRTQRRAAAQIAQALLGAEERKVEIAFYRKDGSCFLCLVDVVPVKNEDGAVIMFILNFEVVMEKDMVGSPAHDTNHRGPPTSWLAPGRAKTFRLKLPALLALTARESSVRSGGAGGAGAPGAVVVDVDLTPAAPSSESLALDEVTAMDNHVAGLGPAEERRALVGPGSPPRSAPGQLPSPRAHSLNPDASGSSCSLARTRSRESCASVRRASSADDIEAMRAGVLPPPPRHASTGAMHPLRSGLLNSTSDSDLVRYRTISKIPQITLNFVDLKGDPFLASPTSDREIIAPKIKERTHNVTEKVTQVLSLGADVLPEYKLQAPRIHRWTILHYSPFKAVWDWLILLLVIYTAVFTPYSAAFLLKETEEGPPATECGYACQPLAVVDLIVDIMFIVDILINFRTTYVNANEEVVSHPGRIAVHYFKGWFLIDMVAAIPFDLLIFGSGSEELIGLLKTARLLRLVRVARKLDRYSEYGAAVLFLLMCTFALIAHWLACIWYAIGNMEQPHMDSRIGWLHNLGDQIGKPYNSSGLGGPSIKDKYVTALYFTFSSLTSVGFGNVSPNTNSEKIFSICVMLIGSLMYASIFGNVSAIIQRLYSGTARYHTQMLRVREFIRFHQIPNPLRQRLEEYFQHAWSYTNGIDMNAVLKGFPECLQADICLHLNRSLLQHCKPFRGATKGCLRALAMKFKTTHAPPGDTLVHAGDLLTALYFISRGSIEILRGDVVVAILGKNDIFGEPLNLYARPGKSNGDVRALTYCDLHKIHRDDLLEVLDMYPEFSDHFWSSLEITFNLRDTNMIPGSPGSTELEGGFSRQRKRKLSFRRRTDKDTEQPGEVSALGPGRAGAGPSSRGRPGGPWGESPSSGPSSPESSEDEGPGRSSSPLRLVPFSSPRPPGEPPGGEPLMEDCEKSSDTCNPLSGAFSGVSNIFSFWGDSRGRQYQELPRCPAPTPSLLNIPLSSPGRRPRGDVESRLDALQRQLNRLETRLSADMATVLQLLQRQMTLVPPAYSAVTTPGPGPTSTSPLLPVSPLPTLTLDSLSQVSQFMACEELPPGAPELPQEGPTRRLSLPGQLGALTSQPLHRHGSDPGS
row,SMILES,"hERG current change (%, negative = inhibition) at 10uM [%]"
1,CN1CCCN(C(=O)COc2ccc(F)cc2F)CC1,-3.55
2,C/C(=N\NC(=O)c1cccc(N/N=C(\C)c2ccc([N+](=O)[O-])cc2)c1)c1ccc([N+](=O)[O-])cc1,1.39
3,CN(CCC#N)C(=O)COC(=O)c1ccc(Cl)c(S(=O)(=O)N(C)c2ccccc2)c1,-58.2
4,Cc1cc(C)n(CC(O)CN(c2ccccc2)S(=O)(=O)c2ccc3ccccc3c2)n1 (stereo not drawn),-6.13
5,CCCn1c(=O)c2c(nc3n2CCCN3CCc2ccccc2)n(C)c1=O,-65.4
6,Cc1cc(C(F)F)n2nc(C(=O)Nc3sc4c(c3C#N)CCC4)nc2n1,18.3
7,Cc1ccc(C(=O)c2c3ccccc3[n+]([O-])n2CCC(N)=O)cc1,-5.98
8,NC(=O)NC(CC(=O)NCCc1ccc(S(N)(=O)=O)cc1)c1ccccc1Cl (stereo not drawn),6.81
9,C=CCn1c(SCC(=O)Nc2ccc3c(c2)OCCO3)nnc1-c1ccco1,-63.3
10,CC(C)CCn1c(SCC(N)=O)nc2c1c(=O)n(C)c(=O)n2C,6.57
11,O=C(O)C1CC=CCC1C(=O)Nc1ccc(Oc2ccc(Cl)cc2)cc1 (stereo not drawn),7.55
12,c1ccc2c(CNC3CCCCCC3)c[nH]c2c1,-20.8
13,CCOC(=O)C1(CCCc2ccccc2)CCN(Cc2ccn[nH]2)CC1,-73
14,Cc1cc(C(=O)CN2CCN(CC(=O)Nc3ccc(F)cc3)CC2)c(C)n1C1CC1,-74.5
15,Cc1ccc(S(=O)(=O)/C(C#N)=C/c2c(N3CCC(C(N)=O)CC3)nc3ccccn3c2=O)cc1,-55.3
16,O=C(CN1CCOCC1)Nc1cccc(C(F)(F)F)c1,-3
17,COc1ccc(C(=O)Nc2ccccc2)cc1NC(=O)c1ccc([N+](=O)[O-])cc1,-56.8
18,COc1ccc(C(=O)c2nccc3cc(OC)c(OC)cc23)cc1OC,6.21
19,O=C1COc2ccc(C(=O)COC(=O)Cc3ccc(F)cc3)cc2N1,-23.8
20,Cn1c(CC(=O)Nc2ccccc2F)nnc1SCC(=O)Nc1nccs1,18.6
21,Cc1ccc(C(=O)NCN2CCN(c3ccc(F)cc3)CC2)cc1,-28.9
22,O=C(CSc1nc(-c2ccccc2)cs1)N1CCc2ccccc21,3.61
23,COc1ccc(C2NC(=O)Cc3cc(OC)c(OC)cc32)cc1OC (stereo not drawn),5.46
24,COc1ccc(S(=O)(=O)NCc2ccco2)cc1-c1nnc2c3ccccc3c(C)nn12,-50.3
25,CCSC1=N/C(=C\c2ccccc2)C(=O)N1c1ccc(OC)cc1,6.36
26,CCCCN(C)C(=O)c1cc2c(s1)-c1ccccc1S(=O)(=O)C2,-56.5
27,COc1ccc(NC(=O)N2CCCC2C(=O)NCC2CCCCC2)cc1 (stereo not drawn),0.904

row,SMILES,"hERG current change (%, negative = inhibition) at 10uM [%]"
1,Oc1ccccc1-c1nc(NC2CCCC2)c2ccccc2n1,17.8
2,O=C(Nc1ccc(S(=O)(=O)N2CCCC2)cc1)c1cccc(OC(F)F)c1,-54.3
3,O=C(NCCc1ccccn1)c1ccc(OC2CCN(CCc3ccccc3)CC2)cc1,-41.9
4,CCn1c(=O)c(C(=O)NCc2ccccc2)c(O)c2ccccc21,19.1
5,CS/C(=N\NC(N)=O)c1ccccc1,-8.24
6,Cc1cccc2c(C(=O)Nn3cnnc3)cc(-c3ccccc3Cl)nc12,25.8
7,COc1ccc(C(=O)N2CCCC2=O)cc1,17
8,Cc1ccc(Nc2cc(C)nc(NCc3ccccc3)n2)cc1,-5.08
9,O=C(C1=COCCO1)N1CCN(C(c2ccccc2)c2ccccc2)CC1,-7.48
10,CCCn1c(=S)[nH]c2cc(C(=O)NCC3CCCO3)ccc2c1=O (stereo not drawn),3.73
11,O=C(Nc1ccc(S(=O)(=O)Nc2ccccn2)cc1)c1ccc(Cl)cc1Cl,2.92
12,CC(C)c1nc(SCC(=O)N2CCCC2)c2c(=O)n(C)c(=O)n(C)c2n1,-21.8
13,O=C(N/N=C\c1ccc(Cl)s1)c1ccc(Cn2cccn2)o1,-57.2
14,O=C(NCCN1CCN(c2ccccc2)CC1)Nc1cccc(Br)c1,-58.1
15,COc1ccc(N2CCN(C(=O)CSc3nnc4c(C)cc5cc(C)ccc5n34)CC2)cc1,-21.2
16,CC1(C)CC(NC(=O)c2ccc(Cl)cc2Cl)CC(C)(C)N1,2.81
17,CCOc1ccccc1CNCCNC(=O)c1nonc1N.Cl,-13.5
18,COc1ccc(-c2csc(N(Cc3ccccc3)C(=O)COc3ccc(Cl)cc3)n2)cc1,4.31
19,CCCC(=O)Nc1nnc(SCC(=O)NCc2cccs2)s1,8.39
20,Cc1ccc(C)c(CSC2=NCCN2C(=O)Cc2ccc([N+](=O)[O-])cc2)c1,-4.06
21,COCCOC(=O)c1c(C)n(C)c2ccc(OC(=O)c3ccco3)cc12,-2.37
22,CCOc1ccc2c(C)nc(NC3=NC(C)(C)C=C(C)N3)nc2c1,-45
23,O=C(NC1CCCCC1)C(c1cccs1)N(CC1CCCO1)C(=O)c1csnn1 (stereo not drawn),-16.1
24,Br.O=C(N=c1nc2ccccn2s1)c1ccccc1,14.1
25,CC(=O)c1ccc(S(=O)(=O)Nc2ccc(C(=O)N(C)CC(=O)Nc3cccc(C)c3C)cc2)cc1,14.5
26,Cc1ccc(/C=C2\SC(N3CCCC3)=NC2=O)cc1,-22.4
27,CCn1c(COc2ccc(Cl)cc2)nnc1SCc1nc2ccccc2[nH]1,-17.7
